Screening results: PubChem, National Center for Advancing Translational Sciences (NCATS)
Sampled rows, rich in hits. Any-hit rate of the full collection: about 19%.
DT40 TDP1 no CPT = qHTS for Inhibitors of human tyrosyl-DNA phosphodiesterase 1 (TDP1): qHTS in cells in absence of CPT | Potency, µM (top dose mostly 46.2 µM), inactives show at the highest dose activity change, negative = growth inhibition, hits mostly inhibitors | AID 686978, 2013 | DT40 Tdp1-/- hTDP1 cells, no CPT, ATP luminescence, 48 h | 15% of 420,000 active; further: potency means the concentration at half of the fitted maximal effect; on the % scale 0 is the no-effect control and ±100 the full control effect; nearly all actives have a fitted effect of over 55% in size
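DT40 Tdp1-/-;hTDP1 cells, no CPT (DMSO vehicle only), 400 cells/well; compounds pin-transferred; ≥48 hr, 37 °C; CellTiter-Glo 30 min RT dark, luminescence read.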
TDP1 cell CPT = qHTS for Inhibitors of human tyrosyl-DNA phosphodiesterase 1 (TDP1): qHTS in cells in presence of CPT | chicken DT40 Tdp1-/-;hTDP1 cells + 20 nM CPT, ATP luminescence, 48 h | Potency, µM (doses to about 46.2 µM), inactives show at the highest dose activity change, negative = growth inhibition, usual class: inhibitors | 12% of 420,000 active | AID 686979, 2013; further: potency means the concentration at half of the fitted maximal effect; on the % scale 0 is the no-effect control and ±100 the full control effect; nearly all actives have a fitted effect of over 55% in size
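Chicken DT40 Tdp1-/- cells complemented with human TDP1, 400 cells/well, exposed to compounds plus 20 nM camptothecin for at least 48 h at 37 C; viability read as ATP content by CellTiter-Glo luminescence.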
HepG2 tox = qHTS for Inhibitors of TGF-b: Cytotox Counterscreen | HepG2 CAGA-GFP viability, ATP luminescence, 18 h | Potency, µM (doses to about 46.1 µM), for inactives: at the highest dose activity change, negative = cytotoxicity, actives largely listed as cytotoxic | 0.76% of 410,000 active; further: potency means the concentration at half of the fitted maximal effect
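CellTiter-Glo luminescence gave cytotoxicity after 18 hours at 37 degrees C. The cells were HepG2 CAGA-GFP in 1% FBS DMEM, stimulated with 500 pg/mL TGF-beta after compound addition. %Activity was normalised to no-cell wells (complete cell-killing) and DMSO (no toxicity), and curves were fitted and classified.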
TGFb SMAD3 inh = qHTS for Inhibitors of TGF-b. HepG2 CAGA-GFP TGF-b/SMAD3 reporter, GFP fluorescence, 18 h; TGF-beta stimulated, 500 pg/mL final. 1.2% of 410,000 active. Potency, µM (doses to about 46.1 µM), for the others: top-dose activity, negative = inhibition, most hits filed as inhibitors. AID 588855, 2011; further: potency means the concentration at half of the fitted maximal effect; on the % scale 0 is the no-effect control and ±100 the full control effect; nearly all actives have a fitted effect of over 65% in size
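HEPG2 CAGA-GFP cells (1000/well, DMEM with 1% FBS) were pre-incubated 2 h at 37 degrees C, given compound by pin tool, then stimulated with TGF-beta at 500 pg/mL final for 18 h before per-cell GFP fluorescence imaging.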
S-ASM inh = Inhibitors of Secretory Acid Sphingomyelinase (S-ASM): qHTS; Potency, µM (top dose mostly 57.5 µM), for inactives: at the top dose activity change, negative = inhibition, actives largely listed as inhibitors; Sphingomyelin phosphodiesterase (Homo sapiens), P17405; 0.006% of 340,000 active; placental ASM, HMU-PC fluorogenic substrate, 60 min; AID 504937, 2011; further: potency means the concentration at half of the fitted maximal effect
Target sequence (P17405 47-631 limits assumed): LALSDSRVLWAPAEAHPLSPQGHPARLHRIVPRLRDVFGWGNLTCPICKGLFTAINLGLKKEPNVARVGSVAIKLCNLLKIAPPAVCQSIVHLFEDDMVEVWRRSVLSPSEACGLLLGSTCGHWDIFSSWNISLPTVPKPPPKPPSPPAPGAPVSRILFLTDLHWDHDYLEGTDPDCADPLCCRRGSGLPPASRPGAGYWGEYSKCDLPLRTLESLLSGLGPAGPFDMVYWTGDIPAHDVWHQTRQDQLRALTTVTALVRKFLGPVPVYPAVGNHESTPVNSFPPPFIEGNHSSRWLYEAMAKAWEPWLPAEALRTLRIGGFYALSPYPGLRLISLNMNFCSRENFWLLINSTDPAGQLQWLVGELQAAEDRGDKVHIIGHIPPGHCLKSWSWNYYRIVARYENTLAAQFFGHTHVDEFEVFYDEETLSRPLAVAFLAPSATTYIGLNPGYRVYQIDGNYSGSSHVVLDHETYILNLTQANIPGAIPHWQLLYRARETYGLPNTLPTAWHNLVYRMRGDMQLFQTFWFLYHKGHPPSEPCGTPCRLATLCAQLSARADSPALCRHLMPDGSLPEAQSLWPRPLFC
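Human placenta-derived ASM enzyme was preincubated with compound for 10 minutes at room temperature, then given fluorogenic substrate HMU-PC0 (9 uM final) for 60 minutes at 37 °C; a pH 10 stop preceded fluorescence reading at Ex 386/Em 447 nm.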
IL1B secr inh = qHTS for Inhibitors of Inflammasome Signaling: IL-1-beta AlphaLISA Primary Screen | 4.7% of 360,000 active | THP-1 LPS/ATP IL-1B secretion, AlphaLISA, 16 h; hits give low values | activity change, % at 57.5 µM; in the data active means activity change below about -50%; inconclusive means mostly about -30% to -49%; further: on the % scale 0 is the no-effect control and ±100 the full control effect
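THP-1 cells pretreated 1 hr with compounds (up to 57.5 uM final), then stimulated with LPS (250 ng/mL final) plus ATP (1.25 mM final); secreted IL-1B measured by AlphaLISA after 16 hr, decreased signal indicating inhibition.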
Active calls of the source: *; ? = inconclusive; · = no result given. Unless noted, the call rests on the fitted dose curve; in most records, active means well fitted curve in the direction sought with a large enough effect; inconclusive means small, poorly fitted or top-dose-only effect, or another doubt; inactive means no such curve, though single readings can be large; an effect the other way counts as inactive or inconclusive.

SMILES | DT40 TDP1 no CPT | TDP1 cell CPT | HepG2 tox | TGFb SMAD3 inh | S-ASM inh | IL1B secr inh
COc1ccc(C)cc1NC(=O)CSCc1ccccc1C | ? | -26.2% | -10.7% | -17.8% | 3.9% | -3.9
Cc1ccc(C(=O)OCC(=O)N2CCC(C)CC2)cc1S(=O)(=O)N1CCOCC1 | -29.0% | -25.3% | -15.7% | -1.1% | · | 4.8
CCOc1ccccc1NC(=O)C(OC(=O)c1cnccn1)c1ccccc1 (stereo not given) | -14.6% | -12.7% | 2.2% | -10.4% | -0.7% | 1.7
CC1CCN(c2nn3c(=O)c(C(=O)NCc4ccc(Cl)cc4)cnc3s2)CC1 | 3.7% | -6.4% | -1.8% | ? | · | ·
Cc1cccc(N2CCN(c3ncnc4c3nc3n4CCCCC3)CC2)c1C | ? | 25.9µM* | -38.5% | ? | · | ·
Cc1ccc2cccc(NC(=O)c3ccc(-c4cccc(Cl)c4Cl)o3)c2n1 | · | · | -10.0% | 3.9% | · | ·
O=C(CN1C(=O)CCSc2ccc(S(=O)(=O)N3CCOCC3)cc21)Nc1cccc(F)c1 | 13.4% | -23.6% | -16.6% | 0.0% | -1.5% | ?
CC(=O)c1cn(CC(=O)Nc2ccccc2C)c2ccccc12 | 6.51µM* | 8.2µM* | -4.8% | 0.0% | 0.4% | 13.5
CC(=O)NCCC(=O)N(Cc1ccccc1)c1nc2c(C)cccc2s1 | 4.6% | -26.4% | -25.6% | 0.0% | -9.0% | ?
CC(C)(C)NC(=O)C(c1c[nH]c2ccccc12)N(C(=O)Cn1nnc(-c2ccc(F)cc2)n1)c1cccc(O)c1 (stereo not given) | 20.6µM* | ? | -22.5% | ? | -22.8% | ?
CCOC(=O)N1CCc2c(sc(NCc3cc(OC)c(OC)cc3OC)c2C(=O)Nc2ccc(OCC)cc2)C1 | ? | ? | -11.0% | ? | · | ·
Cc1occc1C(=O)N/N=C/C(Br)=C\c1ccccc1 | 11.6µM* | 18.4µM* | 2.6% | 7.2% | -3.4% | ?
CCN1CCN(C(CNS(=O)(=O)c2ccccc2)c2cccnc2)CC1 (stereo not given) | -1.6% | -12.5% | -48.8% | 15.4% | -1.0% | 0.0
Cc1ccc(S(=O)(=O)Nc2ccnc3ccccc23)cc1 | 20.6µM* | ? | -39.3% | -0.4% | 1.4% | -8.1
O=C1C(=Cc2cccs2)C(=O)c2ccccc21 | -5.8% | 3.0% | -24.5% | -1.9% | 1.8% | 0.0
CCOc1ccc(S(=O)(=O)N2CCOCC2)cc1NC(=O)C1=COCCO1 | 4.5% | 10.4% | -5.1% | -17.5% | 2.2% | 0.0
CC(C)c1ccc(NC(=O)CN2CCN(C(=O)C3CCCO3)CC2)cc1 (stereo not given) | 5.6% | -8.9% | -3.9% | 4.8% | 2.3% | 2.8
Fc1ccc(/C=N/Nc2nccnc2Cl)cc1 | -26.3% | -27.1% | 10µM* | ? | 7.4% | ?
O=C(CN1C(=O)NC2(CCCCC2)C1=O)Nc1ccc2c(c1)OCCCO2 | 18.6% | -2.6% | -1.8% | 7.7% | 1.0% | ?
COC(=O)C1=C(CS(=O)(=O)c2ccc(Cl)cc2)NC(=O)NC1c1ccc(O)cc1 (stereo not given) | 18.8% | 10.4% | -1.7% | -8.4% | -1.1% | 17.2
COc1ccc(C(=O)N/C=C/n2cnc3cc(C(F)(F)F)ccc32)cc1 | -4.9% | -5.0% | 10.6% | 9.8% | -0.1% | -1.8
Cc1onc(-c2ccccc2)c1C(=O)N/N=C/c1cc(Br)c(O)c(Br)c1 | ? | ? | -31.3% | ? | 2.2% | 11.6
Cc1cc(C)c2nc(N3CCCN(C(=O)c4ccco4)CC3)c(C#N)cc2c1 | ? | ? | -32.8% | -15.1% | 172.0% | ?
CCCCN1C(=O)C(CC(=O)NCc2ccco2)CC(C(=O)N(C(C)C)C(C)C)=C1C (stereo not given) | -1.2% | -0.3% | 13.4% | -6.0% | · | ?
Cc1ccc(C)c(NC(=O)Cn2cc(C(=O)c3cccs3)c3ccccc32)c1 | 20.6µM* | 18.4µM* | -17.7% | ? | · | ·
SMILES | DT40 TDP1 no CPT | TDP1 cell CPT | HepG2 tox | TGFb SMAD3 inh | S-ASM inh | IL1B secr inh
Cc1ccc2nc(SCC(=O)Nc3ccccc3N3CCOCC3)c(C#N)cc2c1 | 3.26µM* | 4.61µM* | -12.8% | -8.0% | -2.0% | -2.8
O=C(CCc1nnc2n(Cc3ccccc3Cl)c(=O)c3ccccc3n12)Nc1ccc(F)cc1 | 5.17µM* | 5.8µM* | -16.9% | -11.8% | · | ·
Cc1ccc(CC(=O)Nc2cccc(C(=O)Nc3c(C)n(C)n(-c4ccccc4)c3=O)c2)cc1C | ? | ? | -23.4% | -6.9% | · | 22.5
CCOC(=O)c1[nH]c(C)c(C(=O)NCc2ccc(OC)cc2)c1C | -2.5% | 10.5% | -4.2% | 0.1% | 3.8% | -3.8
O=C(O)CSCC(=O)Nc1ccc(Cl)cc1C(F)(F)F | 17.5% | 2.4% | 6.5% | 4.6% | 1.5% | 35.6
CNc1ccc(Br)cc(C(=O)/C=C/c2ccc(Cl)cc2Cl)c1=O | 18.4µM* | 4.61µM* | -25.7% | ? | -1.8% | -91.1*
CCCCOc1ccc(CSCCN)cc1Cl | 18.4µM* | 18.4µM* | -121.1% | ? | -3.5% | -83.3*
Nc1nc(Nc2cccc(F)c2)nc2ccccc12 | 18.4µM* | 18.4µM* | -29.5% | -3.4% | 1.8% | -111.3*
COc1cc(NC(=O)CN(C)Cc2cccc(F)c2)c(C)cc1[N+](=O)[O-] | 20.6µM* | ? | 18.6% | -7.4% | -0.1% | 2.8
CCN(CC)CCN(C(=O)/C=C/c1cccs1)c1nc2ccc(F)cc2s1 | ? | ? | -40.2% | ? | 13.1% | -78.3*
COc1cc2nc(CN(C)Cc3ccc(Cl)cc3)[nH]c(=O)c2cc1OC | 25.9µM* | ? | -16.3% | -7.2% | -2.1% | 41.6
C/C=C1\COC(C(=O)NC)(C(F)(F)F)C=C1C=C1CCCCC1 (stereo not given) | · | · | -58.7% | 15.8µM* | · | ·
CN(CCc1ccccc1)C(=O)CCc1nnc(Cc2ccc3c(c2)OCO3)o1 | 6.0% | 2.3% | -16.8% | 1.9% | -1.2% | 10.8
